In ChEMBL document CHEMBL3988442, “University of Dundee, Small-Polar-MMV Screening Library” (2021):
About 13,000 (27%) of roughly 48,000 compounds showed an effect of 50% or more. This is one part of the list.

These molecules were tested on Wolbachia pipientis (assay: Anti-Wolbachia Cell-Based Screen). Settings: 5 µM.
Type: functional
Design: scale not given: in the data most compounds retested in dose-response had high values
With `CC(C)n1ncc2cc(NC(=O)N3CCC(N4CCCC4)C3)cnc21` (stereo not drawn) the “Percent Effect” value was -0.151%. In the case of `CCC(=O)c1ccc(OCC(=O)N2CCNCC2C(=O)NC2CC2)cc1` (stereo not drawn), the “Percent Effect” value is reported as -8.081%. For `CC(C)c1cc2c(s1)NC(c1ccccn1)NC2=O` (stereo not drawn), the “Percent Effect” value was 80.13%. For `COCCCN1CC2(CCC1=O)CCN(Cc1cc(C)no1)CC2`, the “Percent Effect” value was -12.58%. In the case of `N#Cc1ccc(Cl)cc1N1CCC(OC2CCOCC2)CC1`, the “Percent Effect” value is reported as 1.592%. `Cn1ncc(NC(=O)Cn2ccc(-c3cccc(F)c3)n2)n1` was tested, and the “Percent Effect” value was -3.857%. For `CN(Cc1ccccn1)C(=O)c1cc(CN2CCC(O)CC2)on1`, the “Percent Effect” value was -20.11%. With `CN(C)C(=O)CN1CCCc2c(F)cc(Br)cc21` the “Percent Effect” value was 1.685%. In the case of `Cc1ccc(N2CCc3ncnc(C4CC4)c3CC2)nn1`, the “Percent Effect” value is reported as 109.7%. With `Cc1cc(CN(C)Cc2cc3c(cc2OC(F)F)OCO3)on1` the “Percent Effect” value was -6.74%. For `O=C(Nc1ccnc(OC2CCOC2)c1)c1cccs1` (stereo not drawn), the “Percent Effect” value was -9.418%. With `CC(C)(NCc1cccc(O)c1)c1ccc2c(c1)OCO2` the “Percent Effect” value was 4.523%. With `Cc1cc(C)nc(CCNc2nccc(CCC(F)(F)F)n2)n1` the “Percent Effect” value was -9.076%. `CSCCC(NC(=O)c1ccc2ccccc2n1)C(=O)NC(C)C` (stereo not drawn) was tested, and the “Percent Effect” value was 0.7963%. With `COc1ccc(CNC(=O)CCc2nnc3ccccn3c2=O)cc1` the “Percent Effect” value was 126.1%. For `Cn1cccc1C(O)CNC(=O)COc1ccc(Cl)cc1Cl` (stereo not drawn), the “Percent Effect” value was 19.06%. In the case of `COc1cccc(S(=O)(=O)CCN2CCC3(CC2)OCCO3)c1`, the “Percent Effect” value is reported as -7.046%. In the case of `O=C(CCCn1cncn1)NC1(c2ccccc2)CCC1`, the “Percent Effect” value is reported as -7.229%. With `O=C(O)C(F)(F)F.O=C(O)C(F)(F)F.c1ccc(OCc2nnc3n2CCN(CC2CCOCC2)C3)nc1` the “Percent Effect” value was 15.11%. For `O=C(NCCNc1ncccn1)C1CCN(c2ncccn2)CC1`, the “Percent Effect” value was -3.346%. For `CN(Cc1ccccc1)C1(C(=O)NCC(N)=O)Cc2ccccc2C1`, the “Percent Effect” value was -1.712%. With `CNS(=O)(=O)c1cccc(CNC(=O)c2c(C)nn(C)c2C)c1` the “Percent Effect” value was -2.541%. In the case of `Cc1ccc(S(=O)(=O)NCCNC(=O)c2ccoc2)cc1F`, the “Percent Effect” value is reported as -0.905%. `O=C(C1CCOC1)N1C[C@H]2CN(Cc3cccnc3)C(=O)[C@H]2C1.O=C(O)C(F)(F)F` (stereo partly drawn) was tested, and the “Percent Effect” value was 101.2%. With `CCN(Cc1ccc(C#N)cc1F)C(=O)C(C)(C)C` the “Percent Effect” value was 4.691%. In the case of `O=C(c1cccnc1)N1CCCC(c2cc(C(F)F)n3ncnc3n2)C1` (stereo not drawn), the “Percent Effect” value is reported as 1.815%. With `COc1ccc(OC)c(CN2CCCCCC2c2cccs2)c1` (stereo not drawn) the “Percent Effect” value was -3.603%. With `Cc1nc(N2CCC3(CCCNC3=O)C2)nc2c1CCCC2` (stereo not drawn) the “Percent Effect” value was 1.379%. `COc1cc(C)c(CNC(C)c2csc(C3CC3)n2)cc1OC` (stereo not drawn) was tested, and the “Percent Effect” value was 30.24%. With `CN(C(=O)c1cccnc1)C1CCCN(CCc2ccccc2)C1` (stereo not drawn) the “Percent Effect” value was -6.072%. With `O=C(NCc1ccccc1)NCc1nc(-c2ccncc2)n[nH]1` the “Percent Effect” value was 100.9%. In the case of `CC1CN(C)CCN1C(=O)c1ccn(-c2ccc(F)cc2)n1` (stereo not drawn), the “Percent Effect” value is reported as 101.7%. `CSC1(CNC(=O)NC(C)c2ccc(F)cc2)CCOCC1` (stereo not drawn) was tested, and the “Percent Effect” value was -5.884%. `Cn1ccnc1-c1cnn(CC(=O)Nc2ccnn2C)c1` was tested, and the “Percent Effect” value was -5.253%. `CC(=O)N1CCCC1c1cccc(Cc2ccccc2Cl)n1` (stereo not drawn) was tested, and the “Percent Effect” value was 110.5%. In the case of `COc1cccc(S(=O)(=O)CCN2CCN(CC(F)F)CC2)c1`, the “Percent Effect” value is reported as 1.442%. With `CO[C@@H]1CCN(c2ncc(F)cn2)[C@@H]2CN(Cc3cccnc3)C[C@@H]21.O=C(O)C(F)(F)F.O=C(O)C(F)(F)F.O=C(O)C(F)(F)F` the “Percent Effect” value was -6.486%. In the case of `Cc1cccc2cc(CN3CCC(N4CCOCC4)CC3)c(=O)[nH]c12`, the “Percent Effect” value is reported as -9.486%. `CC(C)c1nc2n(n1)CC(NCc1nc(-c3ccsc3)no1)CC2` (stereo not drawn) was tested, and the “Percent Effect” value was -1.114%. `Cc1ccc(CNc2cc(N3CCCC3CO)ncn2)s1` (stereo not drawn) was tested, and the “Percent Effect” value was 116.3%. For `CCc1nccn1C1CCCN(C(=O)c2cnc[nH]2)C1` (stereo not drawn), the “Percent Effect” value was 2.73%. `Cc1ccoc1C(=O)N1Cc2c(Cn3ccnc3)nn(C)c2C1.O=C(O)C(F)(F)F` was tested, and the “Percent Effect” value was 12.61%. With `OCCNc1cc(N2CCC(n3cc(C4CCCC4)nn3)CC2)ncn1` the “Percent Effect” value was 104%. In the case of `CN(C)CCN1CCCC12CCN(Cc1nccn1C)CC2.O=C(O)C(F)(F)F.O=C(O)C(F)(F)F.O=C(O)C(F)(F)F`, the “Percent Effect” value is reported as 106.1%. With `O=C([C@@H]1C[C@@H]2CCN(Cc3ccco3)C[C@H]2O1)N1CCCO1` the “Percent Effect” value was -6.348%. For `COc1ccc(NC(=O)C2OC(c3cccs3)=NN2C(C)=O)cc1` (stereo not drawn), the “Percent Effect” value was 116.4%. For `Cc1c(Br)cccc1C(=O)NCC1CCNCC1.Cl`, the “Percent Effect” value was 5.039%. For `O=C(NCCO)c1coc(CN2CCN(c3ccccc3F)CC2)n1`, the “Percent Effect” value was 7.764%. For `COc1cccc2c1ccn2CC(=O)Nc1nc[nH]n1`, the “Percent Effect” value was 91.25%. For `CC(C)N1CCC(CNC(=O)CCc2cc(F)ccc2F)C1` (stereo not drawn), the “Percent Effect” value was 16.43%. `Cc1cccc2sc(NC(=O)CN3CCCC(O)(CO)C3)nc12` (stereo not drawn) was tested, and the “Percent Effect” value was -1.543%. With `Cc1nc2cc(C(=O)N3CCCC(n4ccnc4)C3)ccc2n1C` (stereo not drawn) the “Percent Effect” value was 116.9%. For `Cn1ccnc1CCNS(=O)(=O)c1cccc(Br)c1`, the “Percent Effect” value was 11.32%. For `CCN1CC2(CCN(C(=O)C(C)Oc3cccc(Cl)c3)CC2)OC1=O` (stereo not drawn), the “Percent Effect” value was -19.97%. `Cn1cc(CN2CCS(=O)(=O)C(C)(C)C2)cn1` was tested, and the “Percent Effect” value was 112.3%. For `CN(CCCc1cnn(C)c1)C(=O)C1CCCN(C2CCCC2)C1` (stereo not drawn), the “Percent Effect” value was -4.141%. `CCN(CC)CCSc1ncnc2[nH]ncc12` was tested, and the “Percent Effect” value was -13.76%. `CC(C)CC(NCc1cscn1)c1ccccn1` (stereo not drawn) was tested, and the “Percent Effect” value was 95.9%. `O=C(NCc1cc2n(n1)CCCN(Cc1ccc(Cl)s1)C2)C1CCC1` was tested, and the “Percent Effect” value was -18.59%. `CCc1nc(C)c(C(=O)NCCN2CCCC2)s1` was tested, and the “Percent Effect” value was 119.2%. With `O=C(O)c1csc(S(=O)(=O)N2CCCc3cc(OC(F)F)ccc32)c1` the “Percent Effect” value was -5.134%. `CN(C)CCCNCC1CCOC(C)(C)C1` (stereo not drawn) was tested, and the “Percent Effect” value was 84.35%. `Fc1ccccc1CC1CCN(Cc2cscn2)CC1` was tested, and the “Percent Effect” value was 12.39%. In the case of `O=C(CCc1ccco1)Nc1ncn(CC(=O)N2CCCCCC2)n1`, the “Percent Effect” value is reported as 1.429%. `Cc1ccccc1C(C)NC(=O)CN1CCN(Cc2ccc(Cl)s2)CC1` (stereo not drawn) was tested, and the “Percent Effect” value was -0.8834%. For `CN1CCN(C(=O)CCn2nnc3ccccc32)CC(C(N)=O)C1` (stereo not drawn), the “Percent Effect” value was 138.2%. In the case of `CCN(Cc1nc(COC)no1)Cc1cccnc1NC`, the “Percent Effect” value is reported as -1.287%. In the case of `O=C(CN1CCSCC1c1ccccc1)N1CCCC1` (stereo not drawn), the “Percent Effect” value is reported as -1.528%. In the case of `N#Cc1cn(CCCN2CCc3ccccc32)c(=O)[nH]c1=O`, the “Percent Effect” value is reported as 7.257%. With `CCOc1ccc(C(=O)N(Cc2cnn(C)c2)C(C)C)cc1` the “Percent Effect” value was -5.805%. In the case of `CCc1nccn1C1CCCN(C(=O)c2cnn3ccc(C)nc23)C1` (stereo not drawn), the “Percent Effect” value is reported as -1.055%. For `CC(C)Oc1ccc(CNC(=O)C2CCC(=O)N2)cn1` (stereo not drawn), the “Percent Effect” value was 3.42%. `Cc1noc([C@@]23CCO[C@@H]2CCN(C(=O)c2cc(C)[nH]c2C)C3)n1` was tested, and the “Percent Effect” value was 12.25%. `Cc1nc(N2CCOCC2)nc(C)c1NC(=O)Cc1ccc(Cl)cc1` was tested, and the “Percent Effect” value was -11.2%. For `Cn1ccnc1CCNS(=O)(=O)c1cccnc1`, the “Percent Effect” value was 3.045%. For `COCCN1CCC(CNC(=O)c2cc(Cl)c[nH]2)CC1`, the “Percent Effect” value was 92.15%. With `N#Cc1c(N2CCN(CC3CCOC3)CC2)nc2ccccn12` (stereo not drawn) the “Percent Effect” value was -4.336%. `Cn1cc(CN2CCCC(CCc3ccccc3C(F)(F)F)C2)cn1` (stereo not drawn) was tested, and the “Percent Effect” value was 9.578%. With `COC[C@H]1CCC[C@]12CN(C(=O)NCc1ccccc1)CCO2` the “Percent Effect” value was 18.34%. In the case of `Cl.Cl.OC(CN1CCN(Cc2ccc(F)c(F)c2)CC1)C1CC1` (stereo not drawn), the “Percent Effect” value is reported as -1.298%. `COCCN1CCC(NC(=O)Cn2cc(C)c3ccccc32)CC1` was tested, and the “Percent Effect” value was -24.59%. In the case of `COc1cc(N2CCc3ncnc(-c4ccoc4)c3CC2)ncn1`, the “Percent Effect” value is reported as -1.629%. In the case of `Cc1cc(C(=O)NCC(c2ccccc2Cl)N2CCOCC2)on1` (stereo not drawn), the “Percent Effect” value is reported as -6.198%. With `Cc1ccc2c(n1)N(CCN(C)C)CCN(C(=O)c1cccs1)C2.O=C(O)C(F)(F)F.O=C(O)C(F)(F)F` the “Percent Effect” value was -13.61%. With `CC(=O)N1Cc2ccccc2OC2(CCN(C(=O)C3CC3)CC2)C1` the “Percent Effect” value was 187.7%. In the case of `c1cc(CNc2ccc(-c3nc(C4CC4)no3)cn2)no1`, the “Percent Effect” value is reported as -4.81%. `CCOc1ncccc1C(=O)N1CCCC1Cn1cc(C)cn1` (stereo not drawn) was tested, and the “Percent Effect” value was 90.55%. In the case of `CCOC(=O)C(C)NC(=O)CCc1ccc(F)cc1` (stereo not drawn), the “Percent Effect” value is reported as 2.833%. With `CCOc1ccnc(N2CCN(C(=O)c3cn[nH]c3CC)CC2)n1` the “Percent Effect” value was -0.2597%. With `Cc1noc(C)c1-c1nc(C2CCCN(CCC(N)=O)C2)ccc1CO` (stereo not drawn) the “Percent Effect” value was 98.23%. For `COc1cc(CN(C)C(=O)NCc2nccs2)ccc1SC`, the “Percent Effect” value was -21.32%. `CC(C)CC(=O)N1CC[C@H]2N(C)CC[C@@]2(C(=O)Nc2cccnc2)CC1.O=C(O)C(F)(F)F.O=C(O)C(F)(F)F` was tested, and the “Percent Effect” value was 92.3%. For `COCCN1CCC(c2ncc(C(=O)N3CCOCC3)c(C)n2)CC1`, the “Percent Effect” value was 139.1%. For `CN1CC(=O)N(c2cccnc2)CC12CCN(C(=O)c1cccnc1)C2.O=C(O)C(F)(F)F.O=C(O)C(F)(F)F` (stereo not drawn), the “Percent Effect” value was -6.437%. In the case of `CN1CCC(N(C)C(=O)CCc2ccc(F)c(F)c2)C1=O` (stereo not drawn), the “Percent Effect” value is reported as 2.381%. `CC(C)(C)NC(=O)CN1CCN(C(=O)Nc2ccc(F)cc2F)CC1` was tested, and the “Percent Effect” value was 10.15%. In the case of `O=C(O)C(c1cccc2c1OCC2)N1CCC(N2CCSCC2)CC1` (stereo not drawn), the “Percent Effect” value is reported as 4.197%. For `c1csc(-c2noc(CN3CCc4c(ncn4C4CC4)C3)n2)c1`, the “Percent Effect” value was -1.185%.
